Experimental data: publication PMC7862700, “An all-to-all approach to the identification of sequence-specific readers for epigenetic DNA modifications on cytosine”

Tests used:
Test in all cases: DAPPL (digital affinity profiling via proximity ligation, sequencing); 10 mM Tris-HCl pH 7.5, 50 mM NaCl, 1 mM DTT, 4% glycerol, room temperature, 30 min; GST-TFs on glutathione beads, 16-mer random dsDNA library, 0.1% formaldehyde crosslink after washing; high values mean tight binding
[1] = biological target: T1, FEV (Homo sapiens, UniProt Q99581 1-238); details: protein: recombinant; tags: N-terminal GST; dsDNA, one strand shown
T1 sequence: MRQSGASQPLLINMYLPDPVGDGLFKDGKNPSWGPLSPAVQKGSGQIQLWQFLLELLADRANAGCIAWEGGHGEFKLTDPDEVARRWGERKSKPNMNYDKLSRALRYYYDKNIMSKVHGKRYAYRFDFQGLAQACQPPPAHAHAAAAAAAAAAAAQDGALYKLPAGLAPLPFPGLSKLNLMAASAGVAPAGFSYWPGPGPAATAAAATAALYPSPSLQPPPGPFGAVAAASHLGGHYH
Procedure, shortened: (§1)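 Pools of DNA-barcoded human transcription factors, expressed in yeast as GST fusions on glutathione beads and combined with a tag-only sample, were incubated with 200 nmole of a 16-mer random double-stranded DNA library. Incubation took 30 min at room temperature in Tris/NaCl/DTT/glycerol buffer and was followed by washing, 0.1% formaldehyde crosslinking, proximity ligation (BsaI/T4 ligase, 1 h, 37 °C), PCR amplification and sequencing on an Illumina NextSeq500. Binding signal is the ratio of a hexamer's read frequency for a factor to its frequency for the tag-only sample.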

[2] = biological target: ETV5 (Homo sapiens, UniProt P41161 1-510); details: protein: recombinant; tags: N-terminal GST; dsDNA, one strand shown
Procedure, shortened: as §1

[3] = biological target: HSF1 (Homo sapiens, UniProt Q00613 1-529); details: protein: recombinant; tags: N-terminal GST; chain copies: 3; dsDNA, one strand shown
Procedure, shortened: as §1

[4] = biological target: T2, SPIC (Homo sapiens, UniProt Q8N5J4 1-248); details: protein: recombinant; tags: N-terminal GST; dsDNA, one strand shown
T2 sequence: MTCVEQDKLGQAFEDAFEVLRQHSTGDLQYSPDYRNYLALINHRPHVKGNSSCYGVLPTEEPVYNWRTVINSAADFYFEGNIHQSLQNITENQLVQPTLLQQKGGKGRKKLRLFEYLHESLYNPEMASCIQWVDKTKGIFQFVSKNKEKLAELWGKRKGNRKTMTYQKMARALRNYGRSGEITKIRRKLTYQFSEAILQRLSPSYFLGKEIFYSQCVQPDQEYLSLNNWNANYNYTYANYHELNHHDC
Procedure, shortened: as §1

[5] = biological target: ELF4 (Homo sapiens, UniProt Q99607 1-663); details: protein: recombinant; tags: N-terminal GST; dsDNA, one strand shown
Procedure, shortened: as §1

[6] = biological target: T3, ELK4 (Homo sapiens, UniProt P28324-2 1-405); details: protein: recombinant; tags: N-terminal GST; dsDNA, one strand shown
T3 sequence: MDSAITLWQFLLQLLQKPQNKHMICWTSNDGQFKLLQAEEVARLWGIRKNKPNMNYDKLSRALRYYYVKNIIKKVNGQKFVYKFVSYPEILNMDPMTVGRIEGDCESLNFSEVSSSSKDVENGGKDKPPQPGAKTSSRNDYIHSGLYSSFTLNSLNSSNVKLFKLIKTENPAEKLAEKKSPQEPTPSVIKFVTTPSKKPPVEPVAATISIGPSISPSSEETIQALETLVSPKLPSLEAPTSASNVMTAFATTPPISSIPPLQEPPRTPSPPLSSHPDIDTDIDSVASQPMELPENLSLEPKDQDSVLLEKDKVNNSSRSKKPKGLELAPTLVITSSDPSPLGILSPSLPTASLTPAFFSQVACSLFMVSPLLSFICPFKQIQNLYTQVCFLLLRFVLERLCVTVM
Procedure, shortened: as §1

[7] = biological target: T4, ETV2 (Homo sapiens, UniProt O00321 1-342); details: protein: recombinant; tags: N-terminal GST; dsDNA, one strand shown
T4 sequence: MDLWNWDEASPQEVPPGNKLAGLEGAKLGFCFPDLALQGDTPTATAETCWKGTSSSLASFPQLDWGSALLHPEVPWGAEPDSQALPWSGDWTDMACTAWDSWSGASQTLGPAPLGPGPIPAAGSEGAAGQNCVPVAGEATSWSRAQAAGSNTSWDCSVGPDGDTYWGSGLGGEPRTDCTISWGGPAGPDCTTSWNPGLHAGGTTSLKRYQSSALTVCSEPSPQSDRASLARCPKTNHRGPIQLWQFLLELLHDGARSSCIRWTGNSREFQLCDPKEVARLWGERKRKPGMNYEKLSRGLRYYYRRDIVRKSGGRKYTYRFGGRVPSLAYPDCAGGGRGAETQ
Procedure, shortened: as §1

[8] = biological target: T5, ELF3 (Homo sapiens, UniProt P78545 1-371); details: protein: recombinant; tags: N-terminal GST; dsDNA, one strand shown
T5 sequence: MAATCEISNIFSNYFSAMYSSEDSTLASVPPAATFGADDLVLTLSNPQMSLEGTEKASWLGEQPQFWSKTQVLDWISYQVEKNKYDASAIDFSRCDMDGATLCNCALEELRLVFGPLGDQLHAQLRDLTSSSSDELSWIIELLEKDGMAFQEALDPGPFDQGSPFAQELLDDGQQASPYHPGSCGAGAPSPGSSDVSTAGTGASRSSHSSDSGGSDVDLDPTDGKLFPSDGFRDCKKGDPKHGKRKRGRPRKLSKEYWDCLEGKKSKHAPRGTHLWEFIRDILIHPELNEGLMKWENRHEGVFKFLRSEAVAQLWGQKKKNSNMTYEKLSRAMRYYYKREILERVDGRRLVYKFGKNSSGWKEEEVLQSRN
Procedure, shortened: as §1

[9] = biological target: CRX (Homo sapiens, UniProt O43186 1-299); details: protein: recombinant; tags: N-terminal GST; dsDNA, one strand shown
Procedure, shortened: as §1

Sequence of ETV5 (P41161 whole entry): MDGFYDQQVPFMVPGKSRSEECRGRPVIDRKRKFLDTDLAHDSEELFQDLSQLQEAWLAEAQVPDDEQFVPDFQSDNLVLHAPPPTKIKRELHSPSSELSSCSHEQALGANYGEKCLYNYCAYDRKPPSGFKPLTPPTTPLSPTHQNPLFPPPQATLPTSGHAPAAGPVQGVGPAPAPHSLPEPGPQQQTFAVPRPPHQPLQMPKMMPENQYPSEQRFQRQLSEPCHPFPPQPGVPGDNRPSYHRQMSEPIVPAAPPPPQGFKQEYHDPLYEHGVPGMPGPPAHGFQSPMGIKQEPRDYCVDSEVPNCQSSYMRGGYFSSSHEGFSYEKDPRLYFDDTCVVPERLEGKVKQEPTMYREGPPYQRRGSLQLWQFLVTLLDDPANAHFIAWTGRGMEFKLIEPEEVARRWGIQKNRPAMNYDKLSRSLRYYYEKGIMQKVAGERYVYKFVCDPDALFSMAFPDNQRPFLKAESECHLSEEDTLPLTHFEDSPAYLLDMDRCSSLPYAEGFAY
Sequence of CRX (O43186 whole entry): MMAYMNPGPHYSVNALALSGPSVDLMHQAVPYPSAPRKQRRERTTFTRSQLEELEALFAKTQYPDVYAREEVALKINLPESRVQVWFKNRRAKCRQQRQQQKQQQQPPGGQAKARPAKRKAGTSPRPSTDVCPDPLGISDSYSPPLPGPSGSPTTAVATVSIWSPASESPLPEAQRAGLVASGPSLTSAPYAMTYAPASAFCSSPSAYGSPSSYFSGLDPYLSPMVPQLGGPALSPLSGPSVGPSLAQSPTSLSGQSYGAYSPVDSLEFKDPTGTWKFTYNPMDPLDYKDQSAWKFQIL
Sequence of HSF1 (Q00613 whole entry): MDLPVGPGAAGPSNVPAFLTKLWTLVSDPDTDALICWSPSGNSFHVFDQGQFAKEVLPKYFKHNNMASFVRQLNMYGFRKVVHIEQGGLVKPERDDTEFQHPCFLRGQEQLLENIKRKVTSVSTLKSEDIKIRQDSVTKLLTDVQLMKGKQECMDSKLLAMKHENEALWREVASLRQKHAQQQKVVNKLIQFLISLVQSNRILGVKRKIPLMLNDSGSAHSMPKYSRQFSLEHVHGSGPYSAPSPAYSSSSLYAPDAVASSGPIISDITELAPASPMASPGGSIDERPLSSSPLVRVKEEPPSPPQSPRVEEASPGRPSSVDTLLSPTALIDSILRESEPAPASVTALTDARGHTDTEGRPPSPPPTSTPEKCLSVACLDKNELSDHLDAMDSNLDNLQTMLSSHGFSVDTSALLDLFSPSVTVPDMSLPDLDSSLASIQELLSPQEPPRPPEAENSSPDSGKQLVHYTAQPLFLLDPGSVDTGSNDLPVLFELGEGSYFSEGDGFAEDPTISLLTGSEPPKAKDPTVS
Sequence of ELF4 (Q99607 whole entry): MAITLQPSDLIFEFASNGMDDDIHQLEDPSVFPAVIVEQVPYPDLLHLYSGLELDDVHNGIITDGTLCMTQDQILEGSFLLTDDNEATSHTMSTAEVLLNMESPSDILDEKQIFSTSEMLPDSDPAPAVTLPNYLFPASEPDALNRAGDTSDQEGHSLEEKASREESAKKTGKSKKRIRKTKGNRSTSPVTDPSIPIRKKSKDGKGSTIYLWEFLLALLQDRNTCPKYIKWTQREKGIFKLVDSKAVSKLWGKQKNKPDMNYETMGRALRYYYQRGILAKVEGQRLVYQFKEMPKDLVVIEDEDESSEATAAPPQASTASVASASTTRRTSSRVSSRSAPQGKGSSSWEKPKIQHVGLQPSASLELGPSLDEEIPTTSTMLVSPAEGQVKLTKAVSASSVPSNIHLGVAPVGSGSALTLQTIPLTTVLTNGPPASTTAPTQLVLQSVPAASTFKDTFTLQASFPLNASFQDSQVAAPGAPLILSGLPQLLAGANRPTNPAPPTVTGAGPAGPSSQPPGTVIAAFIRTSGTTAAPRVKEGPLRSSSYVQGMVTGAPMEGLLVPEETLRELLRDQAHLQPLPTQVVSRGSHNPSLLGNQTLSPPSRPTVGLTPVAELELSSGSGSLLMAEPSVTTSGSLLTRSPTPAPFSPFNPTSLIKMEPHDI

TTCACT
binding signal [1]: 1.4 fold enrichment (6-mer frequency, TF over GST control)
binding signal [2]: 1.31 fold enrichment (6-mer frequency, TF over GST control)
binding signal [3]: 1.13 fold enrichment (6-mer frequency, TF over GST control)
binding signal [4]: 1.16 fold enrichment (6-mer frequency, TF over GST control)
binding signal [5]: 1.34 fold enrichment (6-mer frequency, TF over GST control)
binding signal [6]: 1.42 fold enrichment (6-mer frequency, TF over GST control)
binding signal [7]: 1.39 fold enrichment (6-mer frequency, TF over GST control)
binding signal [8]: 1.2 fold enrichment (6-mer frequency, TF over GST control)
binding signal [9]: 1.1 fold enrichment (6-mer frequency, TF over GST control)
